Test results from PubChem BioAssay (Tox21).
Records with an inconclusive call do not appear. The source made the active and inactive calls. Unless noted, the call rests on the fitted dose curve; in most records, active means well fitted curve in the direction sought with a large enough effect in the repeat runs; inconclusive means weak or mixed curves; inactive means no such curve, though single readings can be large; an effect the other way counts as inactive or inconclusive.

target: Progesterone receptor (Homo sapiens) (UniProt P06401); experiment: qHTS assay to identify small molecule antagonists of the progesterone receptor (PR) signaling pathway (AID 1346795; active means well fitted inhibition curve with a large enough effect in the signal ratio in the repeat runs, not every such curve was filed as active; the % refers to the signal ratio); details: PR-UAS-bla HEK293T, beta-lactamase FRET ratio, 16 h; series mostly up to 92.4 µM; activity change, negative = inhibition: at the top concentration
Sequence (P06401 whole entry, looked up): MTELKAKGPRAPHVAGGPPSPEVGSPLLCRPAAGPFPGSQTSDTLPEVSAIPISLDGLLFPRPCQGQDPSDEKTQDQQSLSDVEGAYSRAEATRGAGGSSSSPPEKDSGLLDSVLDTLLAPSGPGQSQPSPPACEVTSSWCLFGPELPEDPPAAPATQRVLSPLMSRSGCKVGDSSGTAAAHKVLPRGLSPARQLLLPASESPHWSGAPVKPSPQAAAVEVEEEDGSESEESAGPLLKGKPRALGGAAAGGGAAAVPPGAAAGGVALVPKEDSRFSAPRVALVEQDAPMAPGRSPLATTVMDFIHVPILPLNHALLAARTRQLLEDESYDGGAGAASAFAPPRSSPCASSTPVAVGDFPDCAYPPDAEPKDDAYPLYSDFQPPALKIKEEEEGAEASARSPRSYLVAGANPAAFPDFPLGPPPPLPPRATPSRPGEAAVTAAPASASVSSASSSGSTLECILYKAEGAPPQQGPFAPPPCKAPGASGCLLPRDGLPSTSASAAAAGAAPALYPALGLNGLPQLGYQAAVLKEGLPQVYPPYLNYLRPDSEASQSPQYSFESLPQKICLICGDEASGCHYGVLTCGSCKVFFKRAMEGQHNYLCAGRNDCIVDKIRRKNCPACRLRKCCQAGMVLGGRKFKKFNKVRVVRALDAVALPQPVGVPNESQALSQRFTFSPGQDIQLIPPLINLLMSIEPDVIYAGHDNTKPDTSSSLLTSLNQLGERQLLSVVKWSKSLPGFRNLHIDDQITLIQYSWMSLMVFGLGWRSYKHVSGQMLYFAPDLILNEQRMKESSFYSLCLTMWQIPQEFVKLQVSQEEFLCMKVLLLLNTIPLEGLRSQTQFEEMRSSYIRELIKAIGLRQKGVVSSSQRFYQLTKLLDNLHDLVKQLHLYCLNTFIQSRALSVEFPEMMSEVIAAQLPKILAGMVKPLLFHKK
Summary of the method: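 Antagonist mode: compounds tested against 1 nM (final) promegestone stimulation in HEK293T cells expressing PR-UAS-bla reporter, 16 hr at 37C, 5% CO2; beta-lactamase activity detected via B/G FRET substrate after 2 hr at room temperature.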
On the % scale 0 is the no-effect control and ±100 the full control effect; potency means the concentration at half of the fitted maximal effect.

Structure (SMILES)	activity change, negative = inhibition	Potency
CCOC(=O)[C@@](C)(N)Cc1ccc(O)c(O)c1	-1.2% [at 42.5 µM] (inactive)	
CCC(=O)CC(C)CC (stereo not drawn)	2.97% [at 0.348 µM] (inactive)	
CCCCCCCCC(C)=O	3.82% (inactive)	
CCCCCCCCCCc1ccccc1	4.51% (inactive)	
C/C=C/C(=O)Oc1c(CCCCCC(C)C)cc([N+](=O)[O-])cc1[N+](=O)[O-]		19.3 µM (active)
COC(=O)C1=C(C)NC(C)=C(C(=O)OCCCN2CCC(c3ccccc3)(c3ccccc3)CC2)C1c1cccc([N+](=O)[O-])c1 (stereo not drawn)		18.8 µM (active)
CC(COC(=O)c1ccccc1)OC(=O)c1ccccc1 (stereo not drawn)	-17.6% (inactive)	
C(=C/c1ccccc1)/c1ccccc1	6.85% (inactive)	
c1cc[nH]c1	-0.433% (inactive)	
CCCCCCCCCCCCN(CCO)CCO		60.9 µM (active)
OCCC(O)CO (stereo not drawn)	0.078% (inactive)	
NCCCCCCNCCCCCCN	3.07% (inactive)	
Cc1c(C(=O)O)cccc1[N+](=O)[O-]	-24.5% (inactive)	
O=C(O)c1cccc(Cl)n1	-6.64% (inactive)	
CCCCCCCCCCCCCCCC	0.782% (inactive)	
CCO[Si](C)(C)OCC	5.14% (inactive)	
O=C=NCc1cccc(CN=C=O)c1	0.417% [at 18.9 µM] (inactive)	
NC(=O)c1nc(-c2cccc(-c3cc(F)ccc3OCC(F)(F)C(F)(F)F)c2)n[nH]1		34.4 µM (active)
CO[Si](CCC1CCC2OC2C1)(OC)OC (stereo not drawn)	0.32% (inactive)	
ClC/C=C\CCl	0.33% (inactive)	
CC(=O)OC1CCCCC1	1.23% (inactive)	
c1ccc(Sc2ccccc2)cc1	-24.8% (inactive)	
Cc1ccc(CCn2c3c(c4cc(Cl)ccc42)CN(C)CC3)cn1	-14.7% [at 42.5 µM] (inactive)	
CCc1cccc(C)c1	-0.272% (inactive)	
CCC(C)C(=O)OC (stereo not drawn)	2.39% (inactive)	
CCN(CC)c1cccc(C)c1	-1.01% (inactive)	
CCCCCCCC(=O)OCC	5.11% (inactive)	
OCCCc1cccnc1	3.43% (inactive)	
Cc1cc(C)c(C=O)c(C)c1	0.887% (inactive)	

test system: not listed separately; experiment: qHTS assay to identify small molecule antagonists of the progesterone receptor (PR) signaling pathway - cell viability counter screen (AID 1346798); details: PR-UAS-bla HEK293T viability, CellTiter-Glo luminescence, 16 h; series mostly up to 92.4 µM; activity change, negative = cytotoxicity: at the top concentration; further: nearly all actives have a fitted effect of over 50% in size
Summary of the method: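 Counter screen for cytotoxicity: viability of PR-UAS-bla HEK293T cells was measured with CellTiter-Glo luminescence following 16 hr compound exposure in the presence of R5020.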

Structure (SMILES)	activity change, negative = cytotoxicity	Potency
CCC(=O)CC(C)CC (stereo not drawn)	-3.42% [at 0.348 µM] (inactive)	
CCCCCCCCC(C)=O	14.5% (inactive)	
CCCCCCCCCCc1ccccc1	-1.51% (inactive)	
Nc1cc(Cl)c([N+](=O)[O-])cc1O	4.55% (inactive)	
COC(=O)C1=C(C)NC(C)=C(C(=O)OCCCN2CCC(c3ccccc3)(c3ccccc3)CC2)C1c1cccc([N+](=O)[O-])c1 (stereo not drawn)		18.8 µM (active)
CC(COC(=O)c1ccccc1)OC(=O)c1ccccc1 (stereo not drawn)	17.3% (inactive)	
C(=C/c1ccccc1)/c1ccccc1	9.57% (inactive)	
Clc1nc2ccccc2s1	-11.9% (inactive)	
OCCC(O)CO (stereo not drawn)	3.46% (inactive)	
NCCCCCCNCCCCCCN	15.4% (inactive)	
O=C(O)c1cccc(Cl)n1	2.24% (inactive)	
CC=O		32 µM (active)
CCO[Si](C)(C)OCC	-3.93% (inactive)	
O=C=NCc1cccc(CN=C=O)c1	-11.8% [at 18.9 µM] (inactive)	
ClC/C=C\CCl	-1.4% (inactive)	
CC(=O)OC1CCCCC1	1.29% (inactive)	
c1ccc(Sc2ccccc2)cc1	-22.9% (inactive)	
Cc1ccc(CCn2c3c(c4cc(Cl)ccc42)CN(C)CC3)cn1		26.6 µM (active)
CCc1cccc(C)c1	-4.12% (inactive)	
CCC(C)C(=O)OC (stereo not drawn)	-0.218% (inactive)	
CCCCCCCCCCCCCC[n+]1ccccc1		54.5 µM (active)
Cc1cc(C)c(C=O)c(C)c1	-2.3% (inactive)	
COc1cccc(CCc2ccccc2OCC(CN(C)C)OC(=O)CCC(=O)O)c1 (stereo not drawn)		13.3 µM (active)

test system: not listed separately; experiment: qHTS assay to identify small molecule agonists of the progesterone receptor (PR) signaling pathway - cell viability counter screen (AID 1346799; calls by dose curve; further: nearly all actives have a fitted effect of over 45% in size); details: PR-UAS-bla HEK293T viability, CellTiter-Glo luminescence, 16 h; series mostly up to 92.4 µM; activity change, negative = cytotoxicity: at the top concentration
Summary of the method: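 Cells (PR-UAS-bla HEK293T) are plated at 3,000/well in 2% charcoal-stripped FBS medium, rested 6 hr, dosed and incubated 16 hr at 37C. CellTiter-Glo is then added and luminescence measured after 30 min at room temperature.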

Structure (SMILES)	activity change, negative = cytotoxicity	Potency
CCCCCCCCC(C)=O	-1.77% (inactive)	
CCCCCCCCCCc1ccccc1	-4.21% (inactive)	
Nc1cc(Cl)c([N+](=O)[O-])cc1O	12.5% (inactive)	
CC(COC(=O)c1ccccc1)OC(=O)c1ccccc1 (stereo not drawn)	13.6% (inactive)	
C(=C/c1ccccc1)/c1ccccc1	1.14% (inactive)	
c1cc[nH]c1	1.62% (inactive)	
O=C1NCCN1CCN1CCC(c2cn(-c3ccc(F)cc3)c3ccc(Cl)cc23)CC1	-18.5% [at 42.5 µM] (inactive)	
O=C(O)c1cccc(Cl)n1	-22.8% (inactive)	
CC=O		45.3 µM (active)
CCO[Si](C)(C)OCC	8.68% (inactive)	
O=C=NCc1cccc(CN=C=O)c1	-1.39% [at 19 µM] (inactive)	
ClC/C=C\CCl	6.1% (inactive)	
c1ccc(Sc2ccccc2)cc1	-9.23% (inactive)	
Cc1ccc(CCn2c3c(c4cc(Cl)ccc42)CN(C)CC3)cn1		21.1 µM (active)
CCc1cccc(C)c1	0.53% (inactive)	
CCN(CC)c1cccc(C)c1	-2.63% (inactive)	
CCCCCCCC(=O)OCC	-15.7% (inactive)	
OCCCc1cccnc1	-1.18% (inactive)	
COc1cccc(CCc2ccccc2OCC(CN(C)C)OC(=O)CCC(=O)O)c1 (stereo not drawn)		2.98 µM (active)

test system: not listed separately; experiment: qHTS assay to identify small molecule antagonists of the TGF-beta/Smad signaling pathway - cell viability counter screen (AID 1346824); details: SBE-bla HEK293T viability, CellTiter-Glo luminescence; series mostly up to 76.8 µM; viability change, negative = cytotoxic: at the top concentration; further: nearly all actives have a fitted effect of over 50% in size
Summary of the method: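 SBE-bla HEK 293T cells, incubated overnight, then compound plus 0.25 ng/mL TGF-beta1 (stock added) for 5 hr at 37 C. Viability was read in the same wells by CellTiter-Glo luminescence after 30 min at room temperature.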

Structure (SMILES)	viability change, negative = cytotoxic	Potency
CCOC(=O)[C@@](C)(N)Cc1ccc(O)c(O)c1	-2.26% [at 35.3 µM] (inactive)	
CCC(=O)CC(C)CC (stereo not drawn)	13.2% [at 0.29 µM] (inactive)	
CCCCCCCCC(C)=O	-0.0653% (inactive)	
CCCCCCCCCCc1ccccc1	-0.111% (inactive)	
Nc1cc(Cl)c([N+](=O)[O-])cc1O	2.15% (inactive)	
COC(=O)C1=C(C)NC(C)=C(C(=O)OCCCN2CCC(c3ccccc3)(c3ccccc3)CC2)C1c1cccc([N+](=O)[O-])c1 (stereo not drawn)	-16.7% [at 35.3 µM] (inactive)	
C(=C/c1ccccc1)/c1ccccc1	-6.95% (inactive)	
CCCCCCCCCCCCN(CCO)CCO	-39.6% (inactive)	
Clc1nc2ccccc2s1	-0.281% (inactive)	
OCCC(O)CO (stereo not drawn)	5.67% (inactive)	
NCCCCCCNCCCCCCN	4.32% (inactive)	
Cc1c(C(=O)O)cccc1[N+](=O)[O-]	0.552% (inactive)	
O=C(O)c1cccc(Cl)n1	-0.461% (inactive)	
CCCCCCCCCCCCCCCC	-2.72% (inactive)	
CCO[Si](C)(C)OCC	3.34% (inactive)	
O=C=NCc1cccc(CN=C=O)c1	-4.21% [at 15.8 µM] (inactive)	
NC(=O)c1nc(-c2cccc(-c3cc(F)ccc3OCC(F)(F)C(F)(F)F)c2)n[nH]1	-16.5% (inactive)	
c1ccc(Sc2ccccc2)cc1	5.68% (inactive)	
Cc1ccc(CCn2c3c(c4cc(Cl)ccc42)CN(C)CC3)cn1	-12.8% [at 35.3 µM] (inactive)	
CCc1cccc(C)c1	-0.241% (inactive)	
O=C(O)Cc1ccc(OCCNC[C@H](O)c2ccccc2)cc1	-3.98% [at 35.3 µM] (inactive)	
CCC(C)C(=O)OC (stereo not drawn)	1.04% (inactive)	
CCN(CC)c1cccc(C)c1	-3.99% (inactive)	
OCCCc1cccnc1	-0.144% (inactive)	
CCCCCCCCCCCCCC[n+]1ccccc1		54.9 µM (active)
Cc1cc(C)c(C=O)c(C)c1	-3.29% (inactive)	
COc1cccc(CCc2ccccc2OCC(CN(C)C)OC(=O)CCC(=O)O)c1 (stereo not drawn)	3.84% [at 35.3 µM] (inactive)	
